Measured values taken from PubChem BioAssay (NCI).
Compounds without any hit were thinned out: in the full panel of roughly 83,000, 20% have a hit.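 For each line, cells grew in 96-well plates with the test compound present at a single concentration for 48 hours.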 A number with no mark means an inactive call. Activity calls are given as the source filed them. The calls were made as follows: active = growth percent below 10; inactive = the rest.

Test system: MDA-MB-468 breast
Test: NCI-60 one-dose screen, 48 h (100 = growth as untreated, 0 = no growth, -100 = all killed)
Settings: 10 µM unless noted

| SMILES | growth |
| --- | --- |
| CCOC(=O)/C(C#N)=C(\C)CCc1ccccc1 | 76.5% |
| COc1ccc(-c2n[nH]nc2-c2cc3ccccc3s2)cc1O | 40.8% |
| CC(C)(C)CC(C)(C)n1nnnc1C(NC12CC3CC(CC(C3)C1)C2)c1ccccc1 (stereo not drawn) | 65.7% |
| Clc1ccc(-c2nc3ccccc3s2)cc1Cl | 110% |
| CC1=NN(c2cccc(S(N)(=O)=O)c2)C(=O)C1 | 95.6% |
| COc1ccc(-c2cc3c(nn2)-c2ccccc2C3=O)cc1 | -4.8% (active) |
| O=C(/C=C/c1cccc(Cl)c1)OCc1ccc2cc1OCC#C/C=C\C#CCO2 | 79.2% |
| O=C(Nc1cc(Cl)cc(Cl)c1)Nc1ccc2oc(=O)ccc2c1 | 15.7% |
| COc1c(Br)cc(C(c2cc(Br)c(OC)c(Br)c2)c2ccccc2C(=O)O)cc1Br | 100% |
| O=C1/C(=C\c2cn(C(=O)c3ccc(Cl)cc3)c3ccccc23)c2ccccc2N1c1c(Cl)cccc1Cl | 97.7% |
| C#Cc1cc2c(N)c(C(=O)c3cc(OC)c(OC)c(OC)c3)[nH]c2cc1OC | 9.88% (active) |
| C#CCOc1ccc2ncnc(Nc3ccc(NC(=O)CCl)cc3)c2c1 | -57.7% (active) |
| COc1ccc(N2CCC(=O)NC2=S)cc1 | 100% |
| COC(=O)/C(CCC=C(C)C)=C1\[C@@H](OC(C)=O)C[C@@]2(C)[C@H]1C[C@@H](O)[C@H]1[C@@]3(C)CC[C@H](NCCO)[C@@H](C)[C@@H]3CC[C@@]12C | 104% |
| CCOc1ccccc1NC(=O)CCC(=O)OC | 99.7% |
| O=C(Cc1ccc(Nc2ccnc(C(F)(F)F)c2)cc1)N/N=C/c1ccccc1O | 8.1% (active) |
| CC(C(=O)O)(C1CCCCC1)C1(O)CCCCC1 (stereo not drawn) | 106% |
| CCCCCCCCc1ccc(CCC(N)(CO)CO)cc1 | -93.1% (active) |
| CCCCOc1c(N)cccc1C(=O)OCCN(CC)CC | 112% |

| SMILES | growth |
| --- | --- |
| Cc1ccc(OCc2occc2C(=O)N2CCOCC2)cc1 | 103% |
| COC(=O)C1=C(C)C(=O)CC1 | 110% |
| CC1=C(C(=O)Nc2ccc(F)cc2)C(c2ccc(C)cc2)C2=C(CC(C)(C)CC2=O)N1 (stereo not drawn) | 84.7% |
| Cc1ccc(S(=O)(=O)n2cc(C(=O)C(=O)Nc3ccncc3)c3ccccc32)cc1 | 1.96% (active) |
| COc1cc2ncnc(Nc3ccc(F)c(Cl)c3)c2cc1OCC(=O)N1CCOCC1 | -15.9% (active) |
| C=C1C(=O)O[C@H]2[C@H]1CC/C(Cn1cc(CCC)nn1)=C\CC[C@@]1(C)O[C@@H]21 | -31.7% (active) |
| COc1cc2cc(C(=O)Nc3ccccc3)c(N)nc2cc1OC | -81.5% (active) |
| COc1ccc(-c2cncnc2N)cc1OC | 116% |
| CCOCC[P+](c1ccccc1)(c1ccccc1)c1ccccc1 | 2.17% (active) |
| O=C(Cc1ccc(/C=C/C(=O)c2nccs2)cc1)Nc1ccccc1 | 91.7% |
| NS(=O)(=O)c1ccc(Nc2nc(N/N=C/C=C/c3ccccc3)nc(Nc3ccccc3)n2)cc1 | 15.6% |
| Nc1ccc(CC[C@H]2CCC/C=C/[C@@H]3C[C@H](O)C[C@H]3[C@H](O)/C=C/C(=O)O2)cc1 | -27.3% (active) |
| C[C@H]1[C@H](C)CC[C@]2(C(=O)O)CC[C@]3(C)C(=CC[C@@H]4[C@@]5(C)C[C@@H](Cc6cn([C@@H]7O[C@H](CO)[C@@H](O)[C@H](O)[C@H]7O)nn6)[C@H](O)C(C)(C)[C@@H]5CC[C@]43C)[C@H]12 | 94.1% |
| CCOC(=O)[C@@H]1CSC(CC)=C(C(=O)O)N1 | 113% |
| COc1ccc(C2C3=C(COC3=O)N(CCO)c3cc(OC)c(OC)cc32)cc1 (stereo not drawn) | 110% |
| C#Cc1nc(/C=C\CCCCCCC(=O)NO)cs1 | 23.1% |
| O=S(=O)(CC(O)(c1ccccc1)c1ccccc1)CC(O)(c1ccccc1)c1ccccc1 | 77.4% |
| COc1ccc(OC)c(C2OC(c3ccc4ccccc4c3O)=NN2C(C)=O)c1 (stereo not drawn) | 53.9% |
| CC1=C(/C=C/C(C)=C/C=C(C(=O)O)\C(C)=C\C(=O)O)C(C)(C)CCC1 | 109% |
